IL-1B inflam inh = inhibitors of inflammasome signaling (IL-1 beta secretion); activity change, % at 57.5 µM; 360,000 compounds, 4.7% hits; THP-1 LPS/ATP IL-1B secretion, AlphaLISA, 16 h; active compounds read low; in the data active = activity change below about -50%; inconclusive = mostly about -30% to -49%; also: % is scaled to controls: 0 for no effect and ±100 for the full control effect
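Secreted IL-1B measured by AlphaLISA bead assay after 16 h compound exposure of THP-1 cells; compounds (final up to 57.5 uM) added 1 h before LPS (250 ng/mL) and ATP (1.25 mM) stimulation; lower signal means less secretion.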
D3 antag = blocks the human D3 dopamine receptor; D3R cells, DiscoveRx beta-arrestin luminescence, antagonist mode; active compounds read low; 360,000 compounds, 2.5% hits; P35462; max response, negative = inhibition, %; in the data active = max response below about -50%; inconclusive = no clear call, values can overlap the other calls; also: % is scaled to controls: 0 for no effect and ±100 for the full control effect
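Cells plated overnight at 1500 cells/well, then exposed to library compounds with dopamine controls for 90 minutes at 37 degrees C. DiscoveRx reagent added for 30–60 minutes at room temperature; luminescence read, quantitative HTS format.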
ClpP mod = qHTS Assay for Activators of ClpP | ATP-dependent Clp protease proteolytic subunit (Bacillus subtilis (strain 168)), P80244 | AID 651965, 2013 | 340,000 compounds, 1.9% hits | purified B. subtilis ClpP, FRET peptide cleavage, 20 min | Potency, µM (series often up to 57.5 µM), for the others: top-dose activity change, negative = active; active = well fitted falling curve with a large enough effect; inconclusive = small, poorly fitted or top-dose-only effect; inactive = no such curve, though single readings can be large or run the other way; also: potency is read from the fitted curve at half-maximal effect; the source files actives as falling curves though it sought activators and does not explain the sign; nearly all actives have a fitted effect of over 65% in size
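Purified B. subtilis ClpP, 10 microg/mL final in Tris/HCl pH8 with KCl, BSA, glycerol and Tween-20, cleaved an Abz/nitrotyrosine-quenched decapeptide. Fluorescence (ex 320, em 430) was read at 0 and 20 min at room temperature. Delta was normalized to 5.8 microM ADEP and DMSO/no-enzyme controls.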
DRD3 agonist = D3 dopamine receptor (human) agonism | 410,000 compounds, 0.58% hits | D3R DiscoveRx beta-arrestin cells, luminescence, 90 min | max activation, %; in the data active = max activation above about 30%; also: 0% is about no effect
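Agonist-mode cell screen: cells plated at 1500/well and incubated overnight at 37 °C, then exposed to library compounds for 90 min at 37 °C. Detection reagent was added for 30–60 min at room temperature, and luminescence was read.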
TDP1 cell CPT = DT40-hTDP1 cell growth loss with CPT; chicken DT40 Tdp1-/-;hTDP1 cells + 20 nM CPT, ATP luminescence, 48 h; Potency, µM (series often up to 46.2 µM), inactives show at the top dose activity change, negative = growth inhibition, most hits filed as inhibitors; 420,000 compounds, 12% hits; AID 686979; also: potency is read from the fitted curve at half-maximal effect; % is scaled to controls: 0 for no effect and ±100 for the full control effect; nearly all actives have a fitted effect of over 55% in size
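Cell growth measured by CellTiter-Glo luminescence after a minimum 48 h, 37 C compound exposure with 20 nM CPT in Tdp1-knockout DT40 cells stably expressing hTDP1, seeded 400/well; qHTS titration format.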
TDP1 cell noCPT = qHTS for Inhibitors of human tyrosyl-DNA phosphodiesterase 1 (TDP1): qHTS in cells in absence of CPT. Potency, µM (top dose mostly 46.2 µM), inactives show at the highest dose activity change, negative = growth inhibition, hits mostly inhibitors. AID 686978, 2013. DT40 Tdp1-/- hTDP1 cells, no CPT, ATP luminescence, 48 h. 420,000 compounds, 15% hits; also: potency is read from the fitted curve at half-maximal effect; % is scaled to controls: 0 for no effect and ±100 for the full control effect; nearly all actives have a fitted effect of over 55% in size
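A cellular qHTS used chicken DT40 cells lacking endogenous Tdp1 but carrying stably transfected human TDP1. Compounds were applied without camptothecin, and cell growth kinetics were judged by ATP-dependent luminescence after ≥48 hr.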
Starred values were filed as active, the others as inactive; u = inconclusive; x = no result given; ! = not confirmed by another sample; [ ] = another dose, or the depositor's remark. An excerpt weighted towards active compounds, which were near 21% of everything screened. Unless noted, calls follow the shape of the dose curve; as a rule, active = well fitted inhibition curve with a large enough effect; inconclusive = small, poorly fitted or top-dose-only effect; inactive = flat fitted curve, though single readings scatter.

SMILES	IL-1B inflam inh	D3 antag	ClpP mod	DRD3 agonist	TDP1 cell CPT	TDP1 cell noCPT
O=S1(=O)c2ccccc2N(Cc2cccc(C(F)(F)F)c2)c2ccccc21	x	x	u	-15	u	u
CC(C)Cn1c(N)c(C(=O)COC(=O)c2cc(C3CC3)nc3ccccc23)c(=O)n(C)c1=O	-4	53	25µM*	2	u	21µM*
O=[N+]([O-])c1ccc(N2CCCCC2)s1	-15	-23	x	-6	-22%	-15%
Cc1cc(OCC(=O)NCCc2nc3ccccc3[nH]2)cc(C)c1Cl	x	x	2%	-3	12µM*	12µM*
Cc1ccc(-c2cc([C@H]3[C@H]4C=CC[C@@H](C)[C@@H]4C(=O)N3Cc3ccccc3)ccc2F)cc1	15	-10	-3%	-1	u	21µM*
CSc1ccc(Cl)c(C(=O)NNC(=O)c2cccs2)c1	-19	0	x	-2	6%	-17%
O=[N+]([O-])c1ccc(N/N=C/c2ccc(O)c(O)c2O)c(S(=O)(=O)N2CCOCC2)c1	5	-24	x	1	4.1µM*	u
COc1ccc(CNC(=O)C[C@H]2C[C@H](C(=O)N3CCCCC3)[C@@]3(C)c4[nH]c5ccc(Cl)cc5c4CCN3C2=O)cc1OC	-56*	-24	1%	-3	18µM*	12µM*
COc1ccccc1-c1nc2c3ccccc3nc(=S)n2[nH]1	0	-11	-1%	3	u	-30%
O=C(Nc1cc(Cl)ccc1Cl)C1CC(=O)N(c2ccc(Br)cc2)C1 (stereo not drawn)	-24	-55*	-1%	-11	-22%	u
C=CCSc1nnc(N2C(=O)C(O)=C(C(=O)c3ccco3)C2c2ccccc2F)s1 (stereo not drawn)	27	-25	-7%	-5	-44%	4%
CCOC(=O)c1[nH]c(C)c(CCC(=O)Nc2cc(Cl)c(OC)cc2OC)c1C	x	x	-3%	-6	u	u
CC(C)Cn1c(N)c(C(=O)COC(=O)c2cnc(Cl)c(Cl)c2)c(=O)n(C)c1=O	-25	-1	1%	8	18µM*	u
COc1ccc(CCNC(=O)c2ccnc(C(C)(C)C)c2)cc1OC	17	-14	-2%	-8	4%	u
CCN(CC(=O)N1CCOCC1)S(=O)(=O)c1ccccc1	3	-6	x	-4	-1%	5%
O=C(Nc1ccc2c(c1)OCO2)C1Cc2c(-c3ccncc3)ccnc2O1 (stereo not drawn)	-15	-17	1%	12	-16%	u
CC(C)Oc1cccc(C(=O)C2CCCN(C(=O)CCc3cnn(C)c3)C2)c1 (stereo not drawn)	14	-17	-2%	-19	16µM*	u
CC(CN1CC(=O)NC(=O)C1)N1CC(=O)NC(=O)C1 (stereo not drawn)	1	4	1%	5	u	u
CC(C)COC(=O)Nc1nnc(Cc2ccccc2)s1	32	3	x	-1	u	9.2µM*
COc1ccc(OCc2nc(N)nc(Nc3ccccc3)n2)cc1	-20	21	-2%	-5	-25%	u
CN(c1ccc(C(=O)Nc2ccccn2)cc1)S(=O)(=O)c1ccccc1	12	-3	-2%	-3	-30%	-30%
Cc1c(Cl)cccc1NC(=O)CNC(=O)C1CC(=O)N(C2CCCC2)C1 (stereo not drawn)	31	20	-1%	-1	-3%	8%
Fc1ccc2[nH]c3c(Cl)ncnc3c2c1	-96*	-11	4%	1	-3%	-19%
CCn1cc(CN2CCOc3ccc(C(O)C4CCCCC4)cc3C2)c(C)n1 (stereo not drawn)	x	x	x	x	-9%[9.04 µM]	u
Cc1cc(S(=O)(=O)Nc2nc(CN3CCOCC3)nc3sc4c(c23)CCC4)ccc1F	29	0	2%	-4	u	26µM*
SMILES	IL-1B inflam inh	D3 antag	ClpP mod	DRD3 agonist	TDP1 cell CPT	TDP1 cell noCPT
Cc1ccc2nc(CCl)[n+]([O-])c(-c3ccccc3)c2c1	u	-4	x	-10	26µM*	16µM*
O=C(O)c1ccc(N=C2SCC(=O)N2Cc2ccccc2)cc1	40	-9	x	7	-12%	0%
COc1ccc(N2CCN(C(c3ccc(C)cc3)c3nnnn3C(C)(C)C)CC2)cc1 (stereo not drawn)	x	x	-2%	x	u	14µM*
O=C(CNC(=O)c1[nH]cnc1C(=O)NC(c1ccccc1)c1ccccc1)OCc1ccccc1	-8	35	-1%	1	u	-11%
CCNC(=O)C1CCN(Cc2cc3ccccc3n2Cc2ccc(C)cc2)CC1	x	x	1%	-21	23µM*	21µM*
CCCN(CC(=O)Nc1ccc(F)c(F)c1F)C(=O)c1cc([N+](=O)[O-])ccc1N1CCOCC1	-11	-9	22µM*	-9	u	u
N=C(N)SCCc1ccc(OCc2ccc([N+](=O)[O-])cc2)cc1	x	x	x	x	8.4µM*	u
Cc1c(Cl)cccc1NC(=O)CCS(=O)(=O)c1ccc2c(c1)CC(=O)N2C	x	x	-4%	5	-18%	-20%
CN(C)c1ccc(NS(=O)(=O)c2cc3c4c(c2)CC(=O)N4CCC3)cc1	4	0	-2%	-3	u	u
O=c1c2ccccc2nc2ccccn12	-2	13	x	-2	5%	1%
COc1ccc(-c2c(-c3cc(OC)cc(OC)c3)n(C)c3ccc(-c4ccc(N(C)C)nc4)cc23)cc1	39	7	4%	-3	21µM*	18µM*
CC1CN(c2nc(-c3ccc(Br)cc3)nnc2-c2ccccc2)CC(C)N1 (stereo not drawn)	-105*	20	1%	3	13µM*	10µM*
Cc1cc(C)nc(Nc2ccccc2F)n1	-5	0	-3%	-8	23%	-1%
C[C@H](NC(=O)c1nc[nH]c1C(=O)N1CCN(c2ccccc2)CC1)c1ccccc1	11	27	-1%	16	-5%	-3%
O=C(c1ccc2c(c1)N(Cc1ccc(F)cc1)C(=O)c1ccccc1S2=O)N1CCC(Cc2ccccc2)CC1 (stereo not drawn)	x	x	1%	2	16µM*	15µM*
C=CCOc1ccc(CNn2cn[nH]c2=S)cc1	6	6	-2%	-9	-3%	-5%
COc1ccc(/C=C/C(=O)NC(=S)NNC(=O)c2cccs2)cc1OC	47	1	x	5	u	u
